About 8,800 targets were measured; listed, in parts, are those with a hit and a random draw of the rest. About 0.5% of all pairs of compound and target were hits. A number with no mark means an inactive call.
Key:
Experiment in all cases: log2 fold change, soluble protein after heating vs DMSO (PISA); higher = thermal stabilisation; K562 lysate, 10 uM; active = over 0.2 and 3.5 SD of the protein, either way, in both replicates (recomputed)
lapatinib = compound: CS(=O)(=O)CCNCc1ccc(-c2ccc3ncnc(Nc4ccc(OCc5cccc(F)c5)c(Cl)c4)c3c2)o1 [lapatinib]
Outline: (§1)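 Log-two fold change in thermal stability relative to solvent controls is reported from duplicates. For each sample, crude K562 extract from dounce-homogenised pellets in PBS pH 7.4 with 1 mM MgCl2, at 1 mg/mL protein, was treated with 10 μM compound for 30 min. Aliquots heated for 3 min across 48°C-58°C were pooled, brought to 0.5% NP-40 at 4°C and cleared at 21,000xg for 90 min. The supernatant was quantified by TMTpro 16plex LC-MS/MS with channel sums equalised.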

pictilisib = compound: CS(=O)(=O)N1CCN(Cc2cc3nc(-c4cccc5[nH]ncc45)nc(N4CCOCC4)c3s2)CC1 [pictilisib]
Outline: as §1

crizotinib = compound: C[C@@H](Oc1cc(-c2cnn(C3CCNCC3)c2)cnc1N)c1c(Cl)ccc(F)c1Cl [crizotinib]
Outline: as §1

[1] = compound: C[C@H](C1=CC=C(C=C1)C(=O)NC2=C3C=CNC3=NC=C2)N
Outline: as §1

duvelisib = compound: C[C@H](Nc1ncnc2nc[nH]c12)c1cc2cccc(Cl)c2c(=O)n1-c1ccccc1 [duvelisib]
Outline: as §1

gandotinib = compound: Cc1cc(Nc2cc(CN3CCOCC3)c3nc(C)c(Cc4ccc(Cl)cc4F)n3n2)n[nH]1 [gandotinib]
Outline: as §1

tozasertib = compound: Cc1cc(Nc2cc(N3CCN(C)CC3)nc(Sc3ccc(NC(=O)C4CC4)cc3)n2)n[nH]1 [tozasertib]
Outline: as §1

doramapimod = compound: Cc1ccc(-n2nc(C(C)(C)C)cc2NC(=O)Nc2ccc(OCCN3CCOCC3)c3ccccc23)cc1 [doramapimod]
Outline: as §1

bafetinib = compound: Cc1ccc(NC(=O)c2ccc(CN3CC[C@H](N(C)C)C3)c(C(F)(F)F)c2)cc1Nc1nccc(-c2cncnc2)n1 [bafetinib]
Outline: as §1

[2] = compound: Cc1cccc(CC(=O)N2CCc3c2ccc(-c2cn(C)c4ncnc(N)c24)c3F)n1
Outline: as §1

Chain of UniProt A6NFQ2 (A6NFQ2 whole entry, looked up): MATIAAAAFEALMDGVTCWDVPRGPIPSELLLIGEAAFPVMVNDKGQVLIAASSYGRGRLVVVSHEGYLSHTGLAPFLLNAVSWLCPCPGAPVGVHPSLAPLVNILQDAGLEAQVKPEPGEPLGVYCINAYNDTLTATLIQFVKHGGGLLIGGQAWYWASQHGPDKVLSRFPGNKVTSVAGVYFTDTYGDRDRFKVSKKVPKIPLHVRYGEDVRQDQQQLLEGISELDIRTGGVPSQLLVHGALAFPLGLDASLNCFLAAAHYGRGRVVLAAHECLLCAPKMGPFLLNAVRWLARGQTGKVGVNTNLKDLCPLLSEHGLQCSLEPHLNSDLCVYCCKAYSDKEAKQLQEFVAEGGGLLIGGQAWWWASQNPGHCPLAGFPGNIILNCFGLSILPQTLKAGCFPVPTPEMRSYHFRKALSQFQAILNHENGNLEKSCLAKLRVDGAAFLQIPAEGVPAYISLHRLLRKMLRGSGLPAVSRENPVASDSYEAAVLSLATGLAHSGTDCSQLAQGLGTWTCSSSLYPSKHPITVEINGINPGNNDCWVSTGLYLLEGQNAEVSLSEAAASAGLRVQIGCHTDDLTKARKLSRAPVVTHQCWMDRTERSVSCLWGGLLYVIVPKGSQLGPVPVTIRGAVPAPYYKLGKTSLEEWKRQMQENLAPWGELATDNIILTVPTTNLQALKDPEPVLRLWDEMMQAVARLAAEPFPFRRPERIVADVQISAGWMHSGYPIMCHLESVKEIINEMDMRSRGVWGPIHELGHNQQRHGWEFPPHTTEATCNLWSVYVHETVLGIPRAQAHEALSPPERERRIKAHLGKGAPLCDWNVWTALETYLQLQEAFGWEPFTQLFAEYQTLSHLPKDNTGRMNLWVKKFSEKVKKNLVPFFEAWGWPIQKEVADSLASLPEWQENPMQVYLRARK
Chain of UniProt P61960 (P61960 whole entry, looked up): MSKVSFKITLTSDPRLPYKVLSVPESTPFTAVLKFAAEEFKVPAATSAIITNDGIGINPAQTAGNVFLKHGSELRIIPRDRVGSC
Chain of UniProt Q9UPU7 (Q9UPU7 whole entry, looked up): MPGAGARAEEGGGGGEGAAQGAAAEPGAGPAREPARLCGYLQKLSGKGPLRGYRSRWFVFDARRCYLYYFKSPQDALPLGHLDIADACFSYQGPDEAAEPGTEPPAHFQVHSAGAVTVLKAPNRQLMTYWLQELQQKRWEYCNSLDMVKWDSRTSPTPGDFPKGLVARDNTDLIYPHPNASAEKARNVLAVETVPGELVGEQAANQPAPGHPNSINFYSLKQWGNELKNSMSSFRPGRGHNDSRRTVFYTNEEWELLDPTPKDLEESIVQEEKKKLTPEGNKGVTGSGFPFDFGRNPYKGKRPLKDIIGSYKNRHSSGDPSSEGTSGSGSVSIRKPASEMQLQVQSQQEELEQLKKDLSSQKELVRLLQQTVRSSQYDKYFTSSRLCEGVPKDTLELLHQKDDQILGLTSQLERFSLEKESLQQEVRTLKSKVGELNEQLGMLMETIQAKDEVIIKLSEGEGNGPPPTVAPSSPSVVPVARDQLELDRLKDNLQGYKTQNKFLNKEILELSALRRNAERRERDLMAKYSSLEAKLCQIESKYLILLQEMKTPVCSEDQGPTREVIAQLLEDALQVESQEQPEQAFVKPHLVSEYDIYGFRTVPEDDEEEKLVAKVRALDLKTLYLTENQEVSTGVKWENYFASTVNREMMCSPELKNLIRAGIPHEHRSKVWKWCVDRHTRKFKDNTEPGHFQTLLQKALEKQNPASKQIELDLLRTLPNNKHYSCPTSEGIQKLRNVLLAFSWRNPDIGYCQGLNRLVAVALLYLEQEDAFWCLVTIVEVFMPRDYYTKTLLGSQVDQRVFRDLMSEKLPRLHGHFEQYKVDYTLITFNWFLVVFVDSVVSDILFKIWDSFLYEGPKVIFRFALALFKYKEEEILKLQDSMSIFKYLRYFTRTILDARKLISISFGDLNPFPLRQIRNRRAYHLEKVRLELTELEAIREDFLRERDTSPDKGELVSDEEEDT
Chain of UniProt Q6YHU6 (Q6YHU6 whole entry, looked up): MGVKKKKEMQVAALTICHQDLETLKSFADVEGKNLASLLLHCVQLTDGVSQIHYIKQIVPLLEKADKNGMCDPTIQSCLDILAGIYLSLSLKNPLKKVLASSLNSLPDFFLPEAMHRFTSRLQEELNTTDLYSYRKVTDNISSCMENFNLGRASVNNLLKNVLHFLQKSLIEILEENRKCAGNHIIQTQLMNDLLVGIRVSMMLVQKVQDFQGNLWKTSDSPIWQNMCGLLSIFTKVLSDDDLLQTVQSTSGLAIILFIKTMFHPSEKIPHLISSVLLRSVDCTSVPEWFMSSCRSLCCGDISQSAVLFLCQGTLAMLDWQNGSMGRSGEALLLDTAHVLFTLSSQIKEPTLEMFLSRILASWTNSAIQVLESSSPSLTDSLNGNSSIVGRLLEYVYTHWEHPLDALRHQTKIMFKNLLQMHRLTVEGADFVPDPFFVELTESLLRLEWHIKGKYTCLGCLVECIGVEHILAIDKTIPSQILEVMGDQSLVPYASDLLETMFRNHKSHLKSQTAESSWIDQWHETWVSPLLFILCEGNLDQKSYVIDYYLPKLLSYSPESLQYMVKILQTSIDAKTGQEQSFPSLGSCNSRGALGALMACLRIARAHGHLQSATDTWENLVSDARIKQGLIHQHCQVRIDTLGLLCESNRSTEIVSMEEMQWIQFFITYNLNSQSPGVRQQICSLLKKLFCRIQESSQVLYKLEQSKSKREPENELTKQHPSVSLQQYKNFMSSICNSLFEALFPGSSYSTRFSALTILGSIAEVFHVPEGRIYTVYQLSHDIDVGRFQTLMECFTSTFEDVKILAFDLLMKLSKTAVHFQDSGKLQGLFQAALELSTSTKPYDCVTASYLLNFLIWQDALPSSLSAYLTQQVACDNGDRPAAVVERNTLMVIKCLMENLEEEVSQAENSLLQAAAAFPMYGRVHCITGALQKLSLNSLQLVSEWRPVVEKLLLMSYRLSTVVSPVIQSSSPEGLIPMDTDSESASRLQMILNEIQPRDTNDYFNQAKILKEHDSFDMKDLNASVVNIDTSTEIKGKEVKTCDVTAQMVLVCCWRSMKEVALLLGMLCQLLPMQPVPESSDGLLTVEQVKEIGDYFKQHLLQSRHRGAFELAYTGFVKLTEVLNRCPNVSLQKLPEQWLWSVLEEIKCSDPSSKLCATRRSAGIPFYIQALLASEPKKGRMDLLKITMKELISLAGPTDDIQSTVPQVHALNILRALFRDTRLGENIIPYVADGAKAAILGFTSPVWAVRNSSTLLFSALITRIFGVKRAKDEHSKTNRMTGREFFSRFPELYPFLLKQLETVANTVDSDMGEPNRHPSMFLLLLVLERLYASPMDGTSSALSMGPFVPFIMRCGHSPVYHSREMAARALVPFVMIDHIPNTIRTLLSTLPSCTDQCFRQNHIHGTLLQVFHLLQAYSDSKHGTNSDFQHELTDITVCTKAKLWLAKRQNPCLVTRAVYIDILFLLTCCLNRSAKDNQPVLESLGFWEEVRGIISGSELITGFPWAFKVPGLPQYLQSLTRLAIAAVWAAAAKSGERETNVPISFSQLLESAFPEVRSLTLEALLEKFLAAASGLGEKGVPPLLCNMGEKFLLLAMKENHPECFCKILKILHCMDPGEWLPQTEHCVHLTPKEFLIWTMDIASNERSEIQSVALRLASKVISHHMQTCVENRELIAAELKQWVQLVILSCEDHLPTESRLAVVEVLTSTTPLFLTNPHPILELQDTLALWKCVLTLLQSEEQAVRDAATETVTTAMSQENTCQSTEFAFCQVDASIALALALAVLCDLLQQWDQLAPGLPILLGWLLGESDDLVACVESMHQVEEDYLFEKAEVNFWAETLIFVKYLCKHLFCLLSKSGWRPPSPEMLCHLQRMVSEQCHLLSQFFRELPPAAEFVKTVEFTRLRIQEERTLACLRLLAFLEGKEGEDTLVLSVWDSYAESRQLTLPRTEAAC
Chain of UniProt Q8WUH2 (Q8WUH2 whole entry, looked up): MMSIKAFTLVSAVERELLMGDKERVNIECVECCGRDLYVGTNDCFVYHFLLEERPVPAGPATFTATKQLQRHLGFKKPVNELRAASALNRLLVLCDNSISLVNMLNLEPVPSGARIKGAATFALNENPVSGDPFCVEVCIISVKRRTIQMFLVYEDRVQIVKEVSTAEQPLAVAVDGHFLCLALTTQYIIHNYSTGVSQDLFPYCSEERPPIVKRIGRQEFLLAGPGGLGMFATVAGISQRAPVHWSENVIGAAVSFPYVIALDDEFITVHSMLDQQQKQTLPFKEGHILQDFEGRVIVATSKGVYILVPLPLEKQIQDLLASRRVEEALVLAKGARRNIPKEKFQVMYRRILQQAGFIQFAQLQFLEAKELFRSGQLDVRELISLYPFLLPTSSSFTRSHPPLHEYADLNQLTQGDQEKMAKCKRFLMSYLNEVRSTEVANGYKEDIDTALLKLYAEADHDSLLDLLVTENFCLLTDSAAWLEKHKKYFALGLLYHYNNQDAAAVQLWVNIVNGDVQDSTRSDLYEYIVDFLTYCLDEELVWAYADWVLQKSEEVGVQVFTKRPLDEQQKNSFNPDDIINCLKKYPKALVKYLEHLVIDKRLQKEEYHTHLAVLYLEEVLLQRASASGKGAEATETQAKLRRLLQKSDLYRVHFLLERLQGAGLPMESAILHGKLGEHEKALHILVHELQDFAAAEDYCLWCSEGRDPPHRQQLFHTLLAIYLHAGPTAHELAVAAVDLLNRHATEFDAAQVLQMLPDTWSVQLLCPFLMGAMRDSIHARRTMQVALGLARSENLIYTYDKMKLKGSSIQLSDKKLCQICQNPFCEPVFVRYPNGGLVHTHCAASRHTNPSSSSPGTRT
Chain of UniProt Q5BVD1 (Q5BVD1 whole entry, looked up): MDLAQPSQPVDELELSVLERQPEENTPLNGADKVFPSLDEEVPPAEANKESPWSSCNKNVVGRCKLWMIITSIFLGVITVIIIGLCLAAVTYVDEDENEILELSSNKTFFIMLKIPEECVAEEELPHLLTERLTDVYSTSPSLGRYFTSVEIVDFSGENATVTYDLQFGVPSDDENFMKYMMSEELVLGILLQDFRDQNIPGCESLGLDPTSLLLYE

Row | Target | log2 fold change (lapatinib) | log2 fold change (pictilisib) | log2 fold change (crizotinib) | log2 fold change [1] | log2 fold change (duvelisib) | log2 fold change (gandotinib) | log2 fold change (tozasertib) | log2 fold change (doramapimod) | log2 fold change (bafetinib) | log2 fold change [2]
1 | TRIM33 (UniProt H0Y612) | -0.078 | 0.044 | 0.004 | -0.093 | 0.012 | 0.019 | 0.07 | 0.001 | -0.077 | 0.039
2 | TTK (UniProt P33981) | 0.061 | 0.142 | -0.008 | 0 | -0.031 | 0.058 | -0.054 | 0.143 | -0.068 | 0.024
3 | TBK1 (UniProt Q9UHD2) | 0.042 | 0.054 | 0.469 (active) | -0.059 | -0.046 | 0.342 | 0.314 | -0.024 | 0.007 | -0.044
4 | TELO2 (UniProt Q9Y4R8) | -0.016 | -0.01 | -0.053 | -0.038 | -0.015 | -0.087 | -0.012 | 0.037 | -0.054 | 0.056
5 | TERF2IP (UniProt Q9NYB0) | -0.007 | 0.007 | 0.021 | 0.249 (active) | 0.022 | -0.122 | -0.023 | -0.016 | 0.004 | -0.181
6 | TRAPPC9 isoform 2 (UniProt Q96Q05) | -0.02 | 0.012 | -0.084 | -0.053 | -0.038 | -0.037 | 0.037 | 0.029 | -0.026 | 0.021
7 | TOR3A (UniProt Q9H497) | -0.43 (active) | -0.077 | 0.023 | -0.078 | 0.012 | 0.012 | -0.047 | -0.024 | 0.046 | 0.048
8 | UBR3 isoform 4 (UniProt Q6ZT12) | -0.003 | 0.01 | -0.092 | -0.006 | -0.003 | -0.046 | 0.06 | 0.015 | -0.042 | 0.05
9 | TESC (UniProt Q96BS2) | -0.03 | -0.122 | 0 | -0.095 | 0.026 | -0.066 | 0.026 | 0.073 | 0.048 | 0.037
10 | TBC1D2B (UniProt Q9UPU7) | 0.076 | 0.006 | 0.041 | 0.007 | 0.027 | -0.096 | -0.005 | 0.007 | -0.057 | 0.052
11 | TCF12 isoform 3 (UniProt Q99081) | -0.047 | 0.055 | 0.034 | -0.038 | 0.025 | 0.056 | 0.023 | -0.011 | -0.11 | -0.001
12 | TIMELESS (UniProt Q9UNS1) | 0.017 | -0.017 | -0.077 | -0.042 | -0.029 | -0.12 | -0.026 | -0.02 | -0.082 | 0.032
13 | TUBA3C (UniProt P0DPH7) | 0.038 | -0.003 | -0.078 | 0.009 | 0.03 | 0.072 | 0.055 | 0.014 | 0.012 | 0.023
14 | UFM1 (UniProt P61960) | 0.134 | 0.033 | 0.191 | 0.566 (active) | 0.077 | -0.36 | -0.002 | 0.022 | 0.102 | -0.319
15 | UBE4A isoform 2 (UniProt Q14139) | -0.019 | -0.007 | -0.059 | -0.009 | 0.016 | -0.15 | 0 | 0.004 | -0.054 | 0.043
16 | TPM3 isoform 2 (UniProt P06753) | -0.012 | 0.021 | 0.093 | 0.095 | 0.003 | -0.169 | 0.067 | 0.02 | 0.055 | -0.152
17 | UBP1 (UniProt Q9NZI7) | 0.049 | -0.004 | -0.202 | 0.206 | -0.025 | -0.01 | -0.043 | 0.15 | -0.029 | -0.124
18 | TTMP isoform 3 (UniProt Q5BVD1) | -0.1 | 0.013 | -0.241 | -0.618 (active) | 0.138 | 0.384 | -0.022 | 0.137 | -0.197 | 0.47
19 | TTLL12 (UniProt Q14166) | -0.002 | -0.02 | -0.039 | 0.014 | 0.015 | -0.091 | 0.023 | 0.016 | -0.004 | 0.014
20 | TGFBRAP1 (UniProt Q8WUH2) | -0.029 | -0.021 | -0.034 | -0.001 | -0.03 | -0.138 | 0.052 | 0.028 | -0.056 | -0.007
21 | UBR4 (UniProt Q5T4S7) | -0.023 | -0.015 | -0.038 | -0.017 | -0.001 | -0.08 | 0 | 0.01 | -0.038 | 0.037
22 | UBXN6 (UniProt Q9BZV1) | -0.075 | -0.048 | 0.004 | -0.014 | -0.028 | -0.018 | 0.008 | 0.017 | 0.033 | -0.023
23 | TMEM70 (UniProt Q9BUB7) | -0.002 | -0.012 | -0.082 | -0.304 (active) | 0.011 | 0.057 | -0.014 | 0.092 | -0.038 | 0.138
24 | TRAPPC10 (UniProt P48553) | 0 | 0 | -0.034 | -0.101 | -0.016 | 0.022 | -0.01 | -0.027 | -0.007 | 0.074
25 | TTF2 (UniProt Q9UNY4) | 0.028 | -0.048 | -0.104 | -0.052 | 0 | 0 | 0.019 | 0.053 | -0.02 | 0.102
26 | THADA (UniProt Q6YHU6) | -0.042 | -0.06 | -0.073 | -0.041 | -0.02 | -0.064 | -0.003 | -0.002 | -0.041 | 0.086
27 | TBC1D8B (UniProt Q0IIM8) | 0 | -0.072 | 0.013 | -0.229 | 0.007 | 0.176 | -0.011 | 0.014 | 0.03 | 0.097
28 | TMEM199 (UniProt Q8N511) | -0.034 | -0.035 | 0.062 | -0.053 | 0.051 | 0.016 | 0.074 | -0.068 | -0.016 | 0.099
29 | TCAF2 (UniProt A6NFQ2) | 0.024 | -0.017 | -0.108 | -0.02 | 0.004 | -0.098 | 0.008 | -0.03 | -0.048 | 0.041
